The list is not random: actives were taken first. Their share in the collection is about 7.9%.
HCV inhibitor: inhibitors of hepatitis C virus infection | Huh7.5.1 HCVcc-Cre infection, luciferase reporter, 44 h | Potency, µM (highest dose often 41.8 µM), for inactives: at the highest dose activity change, negative = inhibition, usual class: inhibitors | hit rate 3.4% among 340,000 | AID 651820; active = well fitted inhibition curve with a large enough effect; inconclusive = small, poorly fitted or top-dose-only effect, or another doubt; inactive = no such curve, though single readings can be large or run the other way; also: potency is read from the fitted curve at half-maximal effect
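Compounds are dispensed onto cells plated 4 h earlier at 1,000 per well, with HCVcc-Cre virus (about 0.5 moi) added next. Following 44 h of culture, luminescent signal is measured for 15 sec after 15 min with substrate at room temperature.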
Lassa entry inh: Lassa virus entry inhibition | Lassa virus pseudotype entry inhibition, cell reporter | Potency, µM (titrated, usually from 37.9 µM), for inactives: at the highest dose activity change, negative = inhibition, usual class: inhibitors | hit rate 1.2% among 300,000 | AID 540256; calls by dose curve; tested in HEK293 cells; also: potency is read from the fitted curve at half-maximal effect; nearly all actives have a fitted effect of over 50% in size
FMDV inh: antivirals against foot and mouth disease virus; FMDV antiviral cell-based qHTS; Potency, µM (top dose mostly 57.9 µM), without a hit: at the top dose activity change, negative = inhibition, usual class: inhibitors; hit rate 1.2% among 410,000; AID 1159524; calls by dose curve; tested in HEK293T cells; also: read-out not given here; potency is read from the fitted curve at half-maximal effect; nearly all actives have a fitted effect of over 45% in size
MARV entry inh: inhibitors of Marburg virus binding or cell entry | Potency, µM (titrated, usually from 37.8 µM), for inactives: top-dose activity change, negative = inhibition, hits mostly inhibitors | AID 540276 | Marburg virus pseudotyped entry inhibition, cell reporter | hit rate 1.8% among 300,000; calls by dose curve; tested in HEK293 cells; also: potency is read from the fitted curve at half-maximal effect
HCMV antiviral: blocks human cytomegalovirus replication; HFF cells, HCMV-luciferase reporter, 72 h; stronger effect = lower value; activity change, negative = inhibition, % at 57.5 µM; hit rate 4.5% among 410,000; AID 1259415; in the data active = activity change below about -60%; inconclusive = no clear call, values can overlap the other calls; inactive = above about -39%
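Two-dose cell screen: HFF monolayers treated with compounds and infected with luciferase-expressing HCMV at 1 PFU/cell, 72 h at 37C, then lysed for luciferase measurement.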
The depositor's hits bear a star; ? = inconclusive; nt = not tested or not shown; [ ] = remark or other dose. % is scaled to controls: 0 for no effect and ±100 for the full control effect.

SMILES | HCV inhibitor | Lassa entry inh | FMDV inh | MARV entry inh | HCMV antiviral
CC(=O)c1cccc(NC(=O)c2ccc(-n3c(C)nnc3C)cc2)c1 | nt | 1.0%[46.1 µM] | 0.1% | nt | 17.7
Fc1ccccc1Nc1nc(N2CCOCC2)nc(N2CCOCC2)n1 | ? | nt | -26.9% | nt | 19.4
CC(C)CO/N=C1\C[C@@H](O)[C@@H](O)[C@@H]2[C@@H]3C(=O)N(Cc4ccccc4)C(=O)[C@@H]3CC[C@H]12 | nt | nt | nt | 0.7%[14.2 µM] | nt
CCCn1c(Nc2nc3ccccc3n2C)nc2ccccc21 | ? | -14.3% | ? | ? | -99.8*
NC(=O)N1CCC2=C1CCCC2 | nt | nt | nt | 5.4%[46.1 µM] | nt
Cc1cccc(NC(=O)Cn2c(=O)c3cccn3c3ccccc32)c1C | nt | ? | -8.6% | nt | -16.1
COc1ccc(-c2cc3ccccc3n2CC(O)CN2CCCCC2)cc1 (stereo not drawn) | -7.9% | nt | -33.1% | nt | -81.2*
Cc1cccc(NC(=O)c2ccc(N(C)C3CCCCC3)c([N+](=O)[O-])c2)n1 | 14.1µM* | ? | ? | ? | ?
O=C(O)/C=C/c1ccc2ccccc2n1 | 21.8% | -3.0% | nt | ? | -39.8
CCC(NC(=O)CCl)c1ccc(C)cc1 (stereo not drawn) | 9.6% | ? | ? | ? | -78.1*
COc1ccc2nc(NC(=O)c3cc(=O)c4cc(C)cc(C)c4o3)sc2c1 | nt | -2.3%[46.1 µM] | -4.0% | ? | -15.5
Cc1ccc(OCCCCNC(C)(C)C)c([N+](=O)[O-])c1 | ? | -1.1% | -21.3% | 15.8µM* | -13.2
CC(CNC(=O)c1cc2ccccn2n1)c1ccccc1 (stereo not drawn) | nt | 17.1%[46.1 µM] | 21.9% | nt | 53.6
O=C(CCSc1nc(-c2ccco2)cc(C(F)(F)F)n1)NCc1ccccn1 | 11.2µM* | 1.0% | -20.2% | -12.5% | -5.2
CCc1cccc(N=c2c([N+](=O)[O-])nn(-c3ccc4c(c3)OCCO4)n2O)c1 | 10µM* | ? | ? | ? | -67.0*
COc1ccc(NC(=O)[C@H](Cc2c[nH]c3ccccc23)NC(=O)[C@@H]2Cc3ccccc3CN2)cc1 | ? | nt | -4.2% | nt | nt
O=C(Oc1c(-c2ccccc2Cl)oc2ccccc2c1=O)c1ccc(Cl)cc1 | 2.4% | ? | 8.2% | ? | 8.0
CC1CC(C)CN(S(=O)(=O)c2ccc(Oc3ccc([N+](=O)[O-])cc3)cc2)C1 (stereo not drawn) | ? | 4.1% | ? | ? | -72.0*
Oc1ccc(/C=N/Nc2cc(N3CCOCC3)nc(N3CCOCC3)n2)cc1 | ? | -18.9% | nt | 6.51µM* | 25.8
Cn1c(SCC(=O)N2c3ccccc3Sc3ccccc32)nc2ccccc21 | 3.6% | -14.9% | -26.1% | -52.2% | ?
Cc1ccc(OCCC(=O)N(Cc2ccccc2)c2c(N)n(Cc3ccccc3)c(=O)[nH]c2=O)cc1 | 11.2µM* | ? | -23.8% | ? | -81.1*
CCc1sc(Nc2cccc(Cl)c2)nc1-c1cc2cccc(OC)c2oc1=O | nt | ? | 4.5% | nt | -22.6
Cc1sc(NC(=O)C2CSC3(C)CCC(=O)N23)nc1-c1ccc(F)cc1 (stereo not drawn) | 14.1µM* | ? | -12.7% | ? | -4.5
Cc1cccc(C(=O)NC(=S)Nc2ccc(Cc3ccncc3)cc2)c1 | ? | -13.3% | -5.0% | -14.5% | ?
CC(C)(C)OC(=O)CNC(=O)c1nc[nH]c1C(=O)NCc1ccc(CNC(=O)OC(C)(C)C)cc1 | ? | nt | ? | nt | 46.3
SMILES | HCV inhibitor | Lassa entry inh | FMDV inh | MARV entry inh | HCMV antiviral
COc1ccc(CNC(=O)c2ccc3c(c2)N(Cc2ccccc2F)C(=O)c2ccccc2S3=O)cc1 (stereo not drawn) | nt | -9.1%[46.1 µM] | -10.3% | ? | 21.0
Cc1ccc(-n2ncc(C(=O)N3CCN(C4CCCCC4)CC3)c2C2CCN(C(=O)OC(C)(C)C)CC2)cc1C | nt | 2µM* | ? | nt | 0.0
CCOc1ccc(C(=O)Nc2cccc(C)n2)cc1 | -5.2% | ? | -18.2% | 8.91µM* | -36.0
O=C(Nc1ccccc1)Nc1nnc(SCC(=O)N2CCCCC2)s1 | nt | ? | ? | nt | 1.8
O=C(COc1cccc2c1CCN(Cc1ccc(Br)cc1)C2=O)NCc1ccco1 | ? | ? | ? | ? | 16.6
CCc1noc(C)c1C(=O)Nc1nc(-c2ccc(NC(C)=O)cc2)cs1 | 10µM* | ? | 22.4µM* | ? | -33.8
COc1ccc(-c2nc3ccccc3n3c(-c4ccccc4)c4c(=O)n(C)c(=O)n(C)c4c23)cc1OC | nt | -12.5%[46.1 µM] | -0.7% | 2.8%[46.1 µM] | 24.5
Cc1csc2nc(COc3ccc(NC(=O)COc4ccccc4F)cc3)cc(=O)n12 | nt | -4.1%[46.1 µM] | ? | 6.8%[46.1 µM] | -6.4
N#Cc1ccc(-c2csc(NNC(=O)c3ccccc3)n2)cc1 | -18.8% | ? | -12.6% | 10µM* | -31.4
Cc1c(CNCCc2ccc(S(N)(=O)=O)cc2)c(C(=O)O)c(C)n1Cc1ccc(Cl)cc1 | nt | 8.5%[46.1 µM] | -14.5% | 17.8%[46.1 µM] | 19.4
C/C(=N\NC(=O)COc1ccc(C(C)(C)C)cc1)c1ccc(N2CCOCC2)cc1 | -9.4% | 1.3µM* | -9.4% | 13.0% | 17.1
CN(C)c1ccc(/C=N/NC(=O)C(=O)/C=C2\NC3(CCCC3)Cc3ccccc32)cc1 | ? | ? | -18.7% | ? | -62.8*
CCn1c(=N)n(CC(O)COc2cccc(C)c2)c2ccccc21 (stereo not drawn) | ? | 0.4% | ? | ? | 10.2
O=C(NC1CCCCC1)N1CCN(CCc2ccccc2)CC1 | 2.8% | -30.5%[14.3 µM] | 12.9% | 18.3% | 54.5
Cc1cc(C)cc(C(=O)NCCc2sc(-c3ccc(F)cc3)nc2C)c1 | nt | -2.7%[46.1 µM] | -9.7% | nt | -16.4
COc1cc(C(=O)N2CCC(c3nc4ccccc4o3)CC2)cc(OC)c1OC | nt | -9.3%[46.1 µM] | -20.9% | -22.6%[46.1 µM] | 57.4
Nc1nc2n[nH]nc2c(=O)[nH]1 | ? | nt | -6.4% | nt | -95.8*
Cc1cc(-c2ccnc(-n3ncc(C(=O)N(C)Cc4nccs4)c3C)n2)c(C)s1 | nt | nt | 40.2% | nt | nt
Cn1cc(/C=N/NC(=O)c2cccc([N+](=O)[O-])c2)c2ccccc21 | 10µM* | 4.9% | 1.1% | 31.0% | -22.5
COc1ccc(OC)c(NC(=S)NN2CCOCC2)c1 | 20.3% | 3.9% | 23.3% | 1.9% | -102.3*
CCCNS(=O)(=O)c1ccc(CCC(=O)Nc2cc(Cl)ccc2Oc2ccccc2)cc1 | 10µM* | ? | ? | ? | -2.4
CC(/C=C/c1ccccc1)=N\NC(=O)c1ccc2c(c1)OCCO2 | ? | ? | -15.2% | ? | -17.4
CC(C)(C)OC(=O)N1CCC(c2c(C(=O)N3CCN(C4CCCCC4)CC3)cnn2-c2cccc(Cl)c2)CC1 | nt | ? | -24.8% | nt | -34.2
Cc1cc(OCC(=O)Nc2cc(-c3nc4ccccc4[nH]3)ccc2C)ccc1Cl | nt | -5.6%[46.1 µM] | ? | 20.9%[46.1 µM] | 54.4
Cc1ccc(C2c3cccn3CCN2S(=O)(=O)c2ccc([N+](=O)[O-])cc2)cc1 (stereo not drawn) | nt | ? | -21.6% | nt | -17.1

Compound activity as filed in PubChem BioAssay.
